Screening data deposited in PubChem BioAssay by National Center for Advancing Translational Sciences (NCATS).
PI5P4Ka inh – inhibitors of human PI5P4K alpha | P48426 | PI5P4Kalpha enzyme, ADP-Glo luminescence, 60 min; stronger effect = lower value | max response, % | 1.2% of 330,000 active | AID 652105; active = max response of -50% or lower; inconclusive = between -30% and -50%; inactive = -30% or higher; note: value at the top dose of about 77 µM; % is set by controls: 0 for no effect and ±100 for the full control effect
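qHTS, 1536-well: enzyme/substrate mix, compound by pin tool, 5 microM ATP final; RT 60 min; ADP-Glo reagents 1 (45 min) then 2 (30 min); luminescence.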
G9a block – blocks human histone lysine methyltransferase G9a; 8.8% of 350,000 active; Potency, µM (top dose mostly 102 µM), without a hit: at the highest dose activity, negative = inhibition, most hits filed as inhibitors; G9a H3K9 monomethylation, AlphaScreen, 2 h; note: potency is the fitted concentration of half-maximal effect; % is set by controls: 0 for no effect and ±100 for the full control effect; nearly all actives have a fitted effect of over 75% in size
Target sequence (Q96KQ7 913-1193 limits assumed): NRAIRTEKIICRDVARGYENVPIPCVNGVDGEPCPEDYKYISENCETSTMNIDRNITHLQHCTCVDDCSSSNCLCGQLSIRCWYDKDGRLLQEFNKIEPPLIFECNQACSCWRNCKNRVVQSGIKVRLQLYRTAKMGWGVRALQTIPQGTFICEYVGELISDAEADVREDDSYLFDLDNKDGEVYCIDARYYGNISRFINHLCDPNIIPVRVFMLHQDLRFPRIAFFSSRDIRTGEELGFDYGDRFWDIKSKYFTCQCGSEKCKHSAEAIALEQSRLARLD
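Using a bead-based AlphaScreen, monomethylated H3K9 product from 2 h room-temperature reactions (G9a 20 nM, peptide 500 nM, SAM 20 uM) was detected with 0.5 ug/mL rabbit anti-H3K9me1 antibody.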
BAZ2B inh – inhibitors of human BAZ2B bromodomain; Q9UIF8; AlphaScreen BAZ2B-H3K14Ac peptide displacement; Potency, µM (series often up to 114 µM), inactives show at the highest dose activity change, negative = inhibition, hits mostly inhibitors; 4.4% of 360,000 active; AID 504333; note: potency is the fitted concentration of half-maximal effect; % is set by controls: 0 for no effect and ±100 for the full control effect; nearly all actives have a fitted effect of over 60% in size
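In this displacement format the biotinylated H3(5-23) peptide acetylated at Lys14 serves as ligand at 50 nM, with BAZ2B at 50 nM in PBS pH 7.4 containing 0.01% Tween-20. Donor and acceptor beads are 10 ug/mL final.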
JMJD2A Tudor – JMJD2A Tudor domain (human) inhibition; O75164; AlphaScreen JMJD2A-Tudor / H3K4me3 peptide binding; Potency, µM (top dose mostly 114 µM), without a hit: at the highest dose activity change, negative = inhibition, usual class: inhibitors; 4.4% of 390,000 active; AID 504339; note: potency is the fitted concentration of half-maximal effect; % is set by controls: 0 for no effect and ±100 for the full control effect; nearly all actives have a fitted effect of over 50% in size
PLK1 PBD inh – blocks phosphopeptide binding to human PLK1 polo-box domain. 2.8% of 360,000 active. Plk1 PBD binding of FITC phosphopeptide, fluorescence polarization. Potency, µM, without a hit: max response, negative = inhibition, hits mostly inhibitors; note: potency is the fitted concentration of half-maximal effect; series mostly up to about 57 µM; % is set by controls: 0 for no effect and ±100 for the full control effect; nearly all actives have a fitted effect of over 65% in size
HP1b chromo inh – HP1-beta chromodomain-methylated histone interaction inhibition | P83916 | AlphaScreen HP1-beta / biotin-H3K9me3 peptide binding | Potency, µM (series often up to 114 µM), without a hit: at the top dose activity change, negative = inhibition, hits mostly inhibitors | 0.56% of 390,000 active | AID 540317; note: potency is the fitted concentration of half-maximal effect; nearly all actives have a fitted effect of over 70% in size
Target sequence (P83916 whole entry, looked up): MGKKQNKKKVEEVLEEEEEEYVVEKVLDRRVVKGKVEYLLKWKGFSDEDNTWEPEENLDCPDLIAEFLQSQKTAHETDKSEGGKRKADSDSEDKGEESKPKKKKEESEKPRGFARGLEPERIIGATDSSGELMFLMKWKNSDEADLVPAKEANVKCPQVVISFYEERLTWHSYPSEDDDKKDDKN
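Compound inhibition of the preformed complex between 50 nM HP1-beta and 50 nM biotinylated H3K9me3 peptide was read by AlphaScreen. Buffer was PBS pH 7.4 with 0.01% Tween-20. Incubations ran 30 min at room temperature, with 10 ug/mL donor/acceptor beads.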
Starred values were filed as active, the others as inactive; ? = inconclusive; . = not tested or not shown; [ ] = dose if it differs, or a comment. Only some compounds are listed: those with a hit (about 12% of all), similar ones and a draw of the others. Unless noted, calls come from the whole dose curve; as a rule, active = well fitted curve in the direction sought with a large enough effect; inconclusive = small, poorly fitted or top-dose-only effect, or another doubt; inactive = no such curve, though single readings can be large; an effect the other way counts as inactive or inconclusive.

SMILES	PI5P4Ka inh	G9a block	BAZ2B inh	JMJD2A Tudor	PLK1 PBD inh	HP1b chromo inh
Cc1ccc(Sc2ccc([N+](=O)[O-])cc2[N+](=O)[O-])nc1	4	-23%[59 µM]	45µM*	?	-4%	-14%
COc1ccc(NC(=O)CN(C)CC(=O)Nc2sc3c(c2C(N)=O)CCC3)cc1	-10	50µM*	-4%	-30%	?	7%
CCCCC(=O)NC(=S)NNC(=O)CCc1ccccc1	-7	32µM*	5%	2%	?	38%
COc1cccc(C(=O)NCCSc2c(-c3ccc(F)cc3)[nH]c3ccccc23)c1OC	.	-4%[59 µM]	-22%	-27%	.	14%
N#CCN(C(=O)COC(=O)CCCNC(=O)c1ccc(Cl)cc1)c1ccccc1	4	-9%[12.7 µM]	-2%	-11%	0%	29%
Cc1cc(=O)n2c(C(=O)Nc3ccc(C)c(Cl)c3)c(C(=O)Nc3ccccc3)sc2n1	.	?	-5%	-11%	.	17%
Cn1cc([N+](=O)[O-])c(C(=O)Nc2cc(Oc3ccccc3)cc([N+](=O)[O-])c2)n1	6	-22%[59 µM]	?	-18%	-15%	7%
Oc1c(Cl)cc(Cl)cc1Sc1cc(Cl)cc(Cl)c1O	.	?	50µM*	.	.	.
COc1ccc(CNC(=O)CCn2c(=O)c3cccn3c3ccc(F)cc32)cc1	-4	21%	-16%	?	27µM*	25%
COc1ccc(OC)c(-c2csc(NC(=O)CSc3ccccc3)n2)c1	-17	-10%[59 µM]	?	-36%	-20%	-10%
CCOc1ccccc1-n1cc2c(c1-c1ccc(OC)cc1)c(=O)n(C)c(=O)n2C	.	?	-24%	-30%	.	7%
CC(=O)c1cccc(NC(=O)NCCc2c[nH]c3ccccc23)c1	2	.	-7%	-15%	8%	5%
CC(C)c1nc(-c2ccccc2)c(-c2ccccc2)[nH]1	3	21%	1%	-5%	-14%	6%
Cc1ccc(NC(=S)Nc2ccccn2)c(C)c1	3	?	-34%	-17%	?	15%
O=C(Nc1ccccc1N1CCCCC1)C1CCN(S(=O)(=O)c2cccc(C(F)(F)F)c2)CC1	17	-9%	12%	-21%	-5%	25%
Cc1sc(NC(=S)NC(=O)c2ccccc2)c(C#N)c1C	.	.	.	-16%	12µM*	-2%
COc1cc(/C=C2\C(=N)N3N=C(S(C)(=O)=O)SC3=NC2=O)cc(OC)c1OCCOc1ccc(C)cc1	-11	-24%	?	?	21µM*	-6%
Cc1c(C(=O)NN)nn(-c2ccc(F)cc2)c(=O)c1C#N	-4	-18%	0%	-11%	1%	43%
CCCCCCn1c(=O)n2n(c1=O)[C@@H]1CN(S(=O)(=O)c3ccc(C)cc3)C[C@]1(O)[C@@H](OC(=O)NC1CCCC1)C2	8	.	.	.	-9%	.
COC(=O)c1ccc2c(=O)n(CCCN3CCCC3=O)c(=S)[nH]c2c1	.	-30%[12.7 µM]	71µM*	?	-7%	27%
CC(OC(=O)c1cccs1)C(=O)Nc1nc(-c2ccccc2)cs1 (centres undefined)	-2	79µM*	3%	5%	3%	25%
CCCC1N=C2c3ccccc3N=C(SCC(=O)NCCc3ccc(Cl)cc3)N2C1=O (centres undefined)	.	-4%[12.7 µM]	-12%	-4%	.	26%
C#CCOCCOCCOCCNc1nc(N2CCN(C(=O)CCCCCCCCCCNC(=O)[C@H](CCCCN)n3cc(C)nn3)CC2)nc(N2CCN(C(=O)CCCCCCCCCCNC(=O)[C@H](CCCCN)n3cc(CCCC(=O)O)nn3)CC2)n1	-54*	6%[2.33 µM]	-31%	?	-2%	9%
CCOc1ccc(C(C(=O)NC2CCCCC2)N(C(=O)c2csnn2)C2CC2)cc1 (centres undefined)	11	31%	0%	-2%	-15%	9%
CCOC(=O)C1CCCN(S(=O)(=O)c2ccc(Cl)nc2)C1 (centres undefined)	6	-2%	5%	-1%	-2%	52%
SMILES	PI5P4Ka inh	G9a block	BAZ2B inh	JMJD2A Tudor	PLK1 PBD inh	HP1b chromo inh
CCCCNC1=CC(=O)C(=O)c2ccccc21	-1	-1%	-37%	-20%	-17%	0%
Cc1ccc(C(=O)NCC(=O)OCC(=O)NCCc2ccccc2)s1	?	-9%	?	50µM*	27µM*	-8%
COc1ccc(-n2ncc(C(=O)NCc3cccs3)c2C2CCN(C(=O)OC(C)(C)C)CC2)cc1	.	10%[59 µM]	-6%[57.1 µM]	?	.	-10%
Cc1cccc2c(Cl)cc(=O)[nH]c12	.	18%[59 µM]	8%	.	.	.
CCN(CC)C(=O)Cn1cc(S(=O)(=O)CC(=O)Nc2ccc(C(N)=O)cc2)c2ccccc21	3	45µM*	-23%	-20%	-15%	37%
Cc1ccc(NC(=O)C(=O)NCCc2sc(-c3ccc(Cl)cc3)nc2C)cc1C	.	20%[59 µM]	-17%	-20%	.	21%[57 µM]
O=C(O)CCCN1C(=O)C2C3CC(C2C1=O)C1C(c2ccccc2)c2sc(=O)[nH]c2SC31 (centres undefined)	-1	?	.	-5%	-21%	26%
COc1ccc(N(CC(=O)NCC2CCCO2)C(=O)CCC(=O)Nc2cc(C)on2)cc1OC (centres undefined)	3	48%	-4%	-11%	-4%	19%
CCN=C1NN=C(c2ccc(C)cc2)CS1	.	32µM*	-32%	-33%	?	-3%
COc1cc(NC(=O)C2CC2)c(OC)cc1NC(=O)CCC(=O)NC1CCN(Cc2ccccc2)CC1	6	40µM*	-4%	-15%	-28%	20%
Cc1ccc(C)c(-n2c(CCC(=O)O)ccc2-c2ccc(Cl)cc2)c1	.	13µM*	40µM*	?	.	-13%
COc1ccc(NC(=O)CCOc2ccccc2C)cc1S(=O)(=O)N1CCCCC1	2	?	9%	-24%	-11%	-20%
Cc1cnnn1-c1ccc(C(=O)CCl)cc1	1	19%[0.501 µM]	?	-31%[57.1 µM]	3.8µM*	39%
NC(=NCCc1c[nH]c2ccccc12)NC(=O)c1ccc(Cl)cc1	22	?	79µM*	?	0%	-11%
COc1ccc(OC)c(-c2csc(NC(=O)Cc3ccc(OC)c(OC)c3)n2)c1	25	50µM*	?	?	1%	-12%
Cc1nc(SCc2ccc(OCCC(C)C)cc2)n[nH]1	13	50µM*	-15%	-15%	-6%	29%
Cc1cc(C)n2nc(C(=O)NCc3ccccc3)cc2n1	.	?	22%	-22%	21µM*	?
C/C(=N\NC(=O)CNc1cccc(Cl)c1C)c1cccs1	2	.	3%	-8%	-10%	8%
COc1ccc(Cl)cc1NC(=S)NCc1ccccn1	-7	20µM*	-7%	-14%	-21%	10%
O=C(NNc1c2ccccc2nc2ccccc12)c1ccccc1O	-11	?	7.9µM*	?	-1%	-8%
